Source: PubChem
Compounds with a hit are over-represented: about 2.1% of the library has one in this group of screens.
IEC-6 cytotox = cytotoxicity in IEC-6 intestinal epithelial cells, primary screen, cytotoxicity control for KLF5 inhibitor project, cell-based, luminescence | IEC-6 cytotoxicity, luminescence viability | inhibition, % at 5 µM | 0.78% of 290,000 active;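 further: 0% = plate median of test compound wells and 100% = cytotoxic reference compound wells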
BaF3 parental = parental Ba/F3 cell viability inhibition, counter-screen for JAK2V617F inhibitor project, murine pro-B, CellTiter-Glo luminescence. CellTiter-Glo ATP luminescence. inhibition, % at 5.6 µM. 1.1% of 220,000 active. AID 1486, 2009;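 active means inhibition above a per-campaign cutoff, the mean inhibition of all tested compounds plus 3 SD, cut at about 27% in these data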;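 further: 0% = DMSO wells and 100% = JAK Inhibitor I control wells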
aSyn UTR inh = MLPCN primary screen, SNCA 5' untranslated region; alpha-synuclein 5'UTR reporter, inhibitor activity; inhibition, % (tested at 7.5 µM); 0.82% of 300,000 active; AID 1813, 2009; in the data active means inhibition above about 60%;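 further: H4 neuroglioblastoma cells stably carrying SNCA 5'UTR luciferase fusion; 0% = DMSO wells and 100% = positive control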
APP transl inh = inhibitors of APP translation via 5'UTR reporter, primary screen, APP 5'UTR luciferase, SH-SY5Y cells; 0.82% of 190,000 active; inhibition, % at 2 µM; SH-SY5Y APP 5'UTR-luciferase reporter, luminescence;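 active means inhibition above a set limit, derived from the sample mean plus 3 SD, cut at about 45% in these data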
Ba/F3 V617F tox = reduced viability of JAK2V617F-dependent Ba/F3 cells, primary screen, JAK2V617F inhibitor project, cell-based, Ba/F3 EpoR-JAK2V617F, luminescence. inhibition, % at 5.6 µM. ATP luminescence. AID 1446, 2008. 1.1% of 220,000 active;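 active means inhibition above the campaign mean plus 3 SD over all tested compounds, cut at about 24% in these data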;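 further: cytokine-independent growth of Ba/F3 cells driven by EpoR plus mutant JAK2; 0% = DMSO-treated cells and 100% = JAK inhibitor I control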
KLF5 inh = KLF5 expression inhibitors, primary screen, DLD-1 cells, luminescence. AID 1700, 2009. inhibition, % at 5 µM. DLD-1 KLF5 promoter-luciferase reporter. 0.23% of 290,000 active;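 active means inhibition above a per-plate limit of that plate's mean compound inhibition plus 3 SD, cut at about 60% in these data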;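 further: 0% = DMSO wells and 100% = LY294002 at 200 µM; higher means less KLF5 promoter-driven luciferase light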
IEC-6 cytotox cf = cytotoxic compounds in IEC-6 epithelial cells, confirmation, cytotoxicity control, cell-based, luminescence. inhibition, % at 5 µM. AID 1907, 2009. IEC-6 rat intestinal epithelial viability. 63% of 1,900 active. shares compounds with IEC-6 cytotox;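 further: 0% = vehicle and 100% = reference cytotoxic drug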
* marks the source's active call; other numbers are inactive results; i = inactive; . = no result given. Unless noted, no stated cut-off is given here; in the data, active means inhibition above about 22%; inactive means the rest.

SMILES	IEC-6 cytotox	BaF3 parental	aSyn UTR inh	APP transl inh	Ba/F3 V617F tox	KLF5 inh	IEC-6 cytotox cf
CN(Cc1ccccc1)C1=CC(=[N+]2CCCC2)CC(C)(C)C1	31*	73*	-18	.	94*	-4	28*
CNC(=O)c1ccc(NC(=O)/C=C/c2cccc(F)c2)cc1	0	4	-98	-47	1	-31	.
O=c1[nH]c(NCc2ccco2)nnc1Cc1ccccc1Cl	22*	12	9	12	4	18	14
COC(=O)c1cccc(NC(=O)CCNC(=O)c2ccco2)c1	-1	.	3	.	.	-3	.
CN1CCc2c(sc3c2C(=O)NC(c2ccc(-c4ccc(Cl)cc4)o2)N3)C1 (centres undefined)	-2	-6	-5	.	-1	-19	.
Cc1ccc(C)c(C2NC(=O)c3ccccc3N2)c1 (centres undefined)	63*	39*	-70	.	42*	42	51*
CC(C)N1CCc2c(sc(NC(=O)CN3C(=O)c4ccccc4C3=O)c2C(N)=O)C1	-1	6	12	-10	-1	-25	.
Cc1ccc(C(=O)Nc2ncccc2O)cc1S(=O)(=O)N1CCCCC1	.	.	-13	.	.	.	.
CC(C(=O)Nc1ccc(N2CCOCC2)cc1)N1C(=O)c2ccccc2C1=O (centres undefined)	0	6	27	16	-2	-36	.
COc1ccc(C(=O)N[C@H](C(=O)Nc2nc3ccccc3[nH]2)C(C)C)cc1	63*	61*	106*	77*	42*	-25	59*
CN1C(=O)NC(NC(=O)c2ccco2)(C(F)(F)F)C1=O (centres undefined)	-4	0	-1	-3	-2	-25	.
CCc1nnc(N/N=C/c2ccc(N3CCC(C)CC3)c([N+](=O)[O-])c2)n1N	6	5	0	3	1	-30	.
COc1cccc(CN(C)Cc2cc(=O)oc3c(C)c(C)ccc23)c1	61*	.	30	.	.	-42	39*
CCN1C(=O)C(O)(C2COC(C)(C)CC2=O)c2cc(Br)ccc21 (centres undefined)	84*	33*	6	5	22	-5	1
CCN(CC)S(=O)(=O)c1ccc2c(c1)c(=O)c(C(=O)N1CCN(c3ccccn3)CC1)cn2C	6	.	-9	.	.	6	.
O=C(Nc1ccc(F)cc1)c1nc(S(=O)(=O)Cc2ccccc2)ncc1Cl	91*	.	67*	.	.	18	12
CCC(=O)N1CCc2cc(S(=O)(=O)NC(C(=O)N3CCN(c4ccc(F)cc4)CC3)C(C)C)ccc21 (centres undefined)	0	.	4	.	.	-24	.
O=C(CSc1nnc(COc2ccc(Cl)cc2)o1)NC1CC2CCC1C2 (centres undefined)	8	.	9	.	.	-19	.
COc1cc(OC)cc(C(=O)Oc2c(CN3CCOCC3)cc(Cl)c3cccnc23)c1	80*	-5	92*	.	-2	23	-7
Cc1ccc(NC(=O)Cc2noc3ccccc23)nc1	23*	1	-69	-22	0	-6	5
Cc1cccc2cc3c(nc12)SC(=NCC1CCCO1)N(Cc1ccco1)C3 (centres undefined)	88*	9	19	2	9	9	4
COCCn1c(=NC(=O)c2ccc(S(=O)(=O)N3CCOCC3)cc2)sc2cc(S(N)(=O)=O)ccc21	6	.	7	.	.	-38	.
CC(C)(C)c1ccc(C(=O)Nc2ccc(C(=O)NCc3cccnc3)cc2)cc1	98*	.	57	.	.	20	91*
COc1cc(OC)c(NC2=CC(=O)C(=O)c3ccccc32)cc1Cl	78*	.	107*	.	.	42	31*
COc1cccc(C(=O)N2N=C(c3ccccn3)CC2(O)C(F)(F)F)c1 (centres undefined)	24*	-1	61	.	-1	-16	12
SMILES	IEC-6 cytotox	BaF3 parental	aSyn UTR inh	APP transl inh	Ba/F3 V617F tox	KLF5 inh	IEC-6 cytotox cf
O=C(Nc1cccc(Cl)c1)Nc1cnccn1	2	.	-34	.	.	-55	.
CC(C)(C)c1ccc(-c2cn(-c3ccc(Br)cc3)c3[n+]2CCCS3)cc1	50*	84*	-8	6	100*	35	51*
CCC(=O)OCCNc1cc(Sc2nc3ccccc3[nH]2)c2nonc2c1[N+](=O)[O-]	54*	1	.	70*	9	24	5
COc1ccc(C(=O)NCc2nnc(SCC(=O)Nc3nc4ccccc4s3)o2)cc1	64*	6	-14	3	3	-31	-7
O=C(Nc1cccnc1)c1ccc([N+](=O)[O-])o1	76*	.	-202	.	.	-11	2
OCCC1CN(CCCc2ccccc2)CCN1Cc1ccccc1 (centres undefined)	23*	1	1	.	-4	-22	3
CCOc1cc(C(=O)NN=C2CCCC2)cc(OCC)c1OCC	80*	.	-20	.	.	17	-1
COc1ccc2ccccc2c1/C=N/Nc1ccc(Cl)c(C(=O)O)c1	-4	.	-22	.	.	-50	.
COc1ccc(OCC(O)CNC(C)c2ccccc2)cc1 (centres undefined)	7	.	13	.	.	-12	.
CCSc1ncc(Cl)c(C(=O)Nc2ccc(S(N)(=O)=O)cc2)n1	2	.	5	.	.	-12	.
CC1(C)CC(=O)C=C(NC2CCCC(O)C2)C1 (centres undefined)	.	.	20	.	.	.	.
CCOc1ccc(S(=O)(=O)Nc2cccc(C(=O)NCC(c3ccc(OC)cc3)N3CCOCC3)c2)cc1 (centres undefined)	-7	.	-2	.	.	5	.
COc1ccc(C(=O)c2ccc(OC)c(N)c2)cc1N	76*	81*	46	91*	81*	38	61*
CCOc1ccc(NC(=O)CCCc2cc(-c3ccc(OCC)cc3)on2)cc1	-4	4	35	16	-3	-14	.
c1ccc(-c2cccc(-c3ccccn3)n2)nc1	81*	85*	77*	86*	94*	53	83*
Cc1[nH]c2ccc(-c3n[nH]c(=S)n3-c3ccccc3)cc2c1C	49*	3	6	-15	-2	-32	32*
O=C(c1ccccc1)c1c2c(cc3sc4ccccc4[n+]13)-c1cccc3cccc-2c13	39*	68*	.	-36	86*	-9	18
N#CCCn1cc(C(=O)Nc2ccc(C(=O)O)cc2)c(-c2cc3ccccc3o2)n1	-1	10	10	5	6	-10	.
O=C(c1ccc2[nH]c(=O)c(=O)[nH]c2c1)N1CCc2ccccc2C1	5	.	-1	.	.	0	.
CCCC(NC(=O)C(C)NC(=O)CO/N=C1\C=C2CCC3C4CCC(C(C)=O)[C@@]4(C)CCC3[C@@]2(C)CC1)C(=O)O (some centres undefined)	3	.	-6	.	.	-10	.
Brc1ccc2c(c1)CN1CCCC1=N2	34*	.	23	.	.	-7	12
O=C(N/N=C/c1ccc(Cl)cc1)c1n[nH]c2c1CCCC2	82*	71*	46	.	75*	19	63*
Cc1ccc(S(=O)(=O)NCC(=O)N2CCN(S(=O)(=O)c3ccc(Cl)cc3)CC2)cc1C	.	.	15	.	.	.	.
CC1=C/C(=N\NC(=S)Nc2cccnc2)CC(C)(C)C1	29*	7	-25	-1	8	-8	59*
CC1(C)C2CC=C(/C=N/NC(=S)Nc3cccnc3)C1C2 (centres undefined)	-6	4	0	-18	-2	-4	.
Oc1cccc(Nc2c3ccccc3nc3ccccc23)c1	35*	.	-81	.	.	-5	36*
Oc1cc2c(cc1CN1CCc3ccccc3C1)OCO2	6	.	14	.	.	-19	.
